Mcl1-Bid inh = Mcl-1/Bid binding inhibitors, primary screen, biochemical, TR-FRET, 1536-well | TR-FRET Mcl-1/Bid-Dy647 peptide binding | actives 0.97% (n = 220,000) | Induced myeloid leukemia cell differentiation protein Mcl-1 (Homo sapiens), Q07820 | inhibition, % at 21.7 µM;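 active = compounds that cut the binding signal by more than half at the single screening dose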;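 note: His-tagged Mcl-1 with europium anti-His antibody binding Bid BH3 peptide; 0% = Mcl-1 plus peptide wells and 100% = peptide-only wells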
Target sequence (Q07820 whole entry, looked up): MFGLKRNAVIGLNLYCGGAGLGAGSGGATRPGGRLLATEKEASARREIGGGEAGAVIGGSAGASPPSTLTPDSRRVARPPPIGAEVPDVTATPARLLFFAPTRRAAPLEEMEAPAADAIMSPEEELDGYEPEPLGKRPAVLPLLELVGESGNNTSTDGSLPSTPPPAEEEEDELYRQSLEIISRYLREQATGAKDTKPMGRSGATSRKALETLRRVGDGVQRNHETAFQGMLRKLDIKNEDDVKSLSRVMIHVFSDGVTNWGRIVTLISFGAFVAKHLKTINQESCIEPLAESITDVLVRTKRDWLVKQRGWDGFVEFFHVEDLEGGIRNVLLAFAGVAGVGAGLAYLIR
14-3-3 Bad inh = inhibitors of 14-3-3 zeta/Bad binding, primary screen, biochemical, TR-FRET, bovine 14-3-3 zeta; TR-FRET 14-3-3zeta/Dy647-pBad peptide displacement, 1 h; inhibition, % at 21.7 µM; actives 0.71% (n = 220,000); AID 781, 2007; 14-3-3 protein zeta/delta (Bos taurus), P63103;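 active = inhibition above about 70%, limit read from the data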;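 note: 0% = full 14-3-3 plus peptide FRET controls and 100% = background without 14-3-3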
Target sequence (P63103 whole entry, looked up): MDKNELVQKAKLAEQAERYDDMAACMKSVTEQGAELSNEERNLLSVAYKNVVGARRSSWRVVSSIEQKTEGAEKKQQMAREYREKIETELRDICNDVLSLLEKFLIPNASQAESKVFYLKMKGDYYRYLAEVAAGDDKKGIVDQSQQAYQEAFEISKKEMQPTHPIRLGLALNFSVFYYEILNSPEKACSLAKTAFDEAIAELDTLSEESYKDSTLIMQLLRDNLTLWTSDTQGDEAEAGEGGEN
eIF4E-4G inh = eIF4E–eIF4G protein interaction inhibitors, primary screen, biochemical, uHTS, TR-FRET, eIF4GI fragment; AID 782, 2007; inhibition, % at 21.7 µM; actives 0.37% (n = 220,000); Eukaryotic translation initiation factor 4E (Mus musculus) + Eukaryotic translation …; TR-FRET eIF4E-eIF4GI(517-606) binding, 2 h;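 active = inhibition above about 30%, limit read from the data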;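 note: 0% = full FRET control wells and 100% = background wells lacking eIF4GI fragment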
Pf gamet viab = late stage P. falciparum gametocyte viability inhibitors, primary screen, ATP luminescence, HTS; P. falciparum stage V gametocytes, 24 h; inhibition, % at 10.9 µM; actives 0.065% (n = 150,000); AID 743093, 2013;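 active = inhibition above the mean plus 3 SD of compounds within the control limits, set per campaign, cut at about 38% in these data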;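 note: 0% = DMSO wells and 100% = medium only without gametocytes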
Mcl1 Noxa PPI = Mcl-1/Noxa binding inhibitors, primary screen, biochemical, TR-FRET, 1536-well | Induced myeloid leukemia cell differentiation protein Mcl-1 (Homo sapiens), Q07820 | TR-FRET Mcl-1/Noxa peptide binding, 2 h | inhibition, % at 21.7 µM | actives 1.5% (n = 220,000);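 active = compounds that cut the protein-peptide binding signal by more than 50% relative to plate controls in a single-dose test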;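 note: His-tagged Mcl-1 with rhodamine Noxa BH3 peptide and terbium anti-His antibody; 0% = Mcl-1 plus Noxa peptide wells and 100% = peptide-only wells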
Bim-Mcl-1 = inhibitors of Bim peptide binding to Mcl-1, primary screen, biochemical, bead-based flow cytometry, multiplex. AID 1009, 2008. inhibition, % at 10 µM. Induced myeloid leukemia cell differentiation protein Mcl-1 (Homo sapiens), Q07820. Bim peptide-Mcl-1 binding. actives 0.1% (n = 190,000); in the data active = inhibition above about 40%;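 note: 0% = no compound tracer wells and 100% = peptide blocker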
* = called active by the depositor; . = no result given; [ ] = remark or other dose. Only some compounds are listed: those with a hit (about 2.7% of all), similar ones and a draw of the others.

SMILES	Mcl1-Bid inh	14-3-3 Bad inh	eIF4E-4G inh	Pf gamet viab	Mcl1 Noxa PPI	Bim-Mcl-1
COc1ccccc1NC1=C(NC(C)=O)C(=O)c2ccccc2C1=O	-39	-9	2	4	78*	8
CN(C)c1ccnc2c[cH-]cc12.[Fe].c1ccc(-[c-]2[c-](-c3ccccc3)[c-](-c3ccccc3)[c-](-c3ccccc3)[c-]2-c2ccccc2)cc1 (configuration not stated)	-14	50	41*	11	30	.
CC(=O)n1cc(C(C[N+](=O)[O-])SCCN)c2ccccc21 (configuration not stated)	53*	42	3	.	53*	-8
O=C(N/N=C/c1ccc(OC(=O)c2ccc3c(c2)OCO3)cc1)c1cncc(Br)c1	-26	71*	-3	.	-103	-35
CN(CC(=O)Nc1ccc(Cl)c(C(F)(F)F)c1)C(=O)/C=C/c1ccco1	-31	-6	19	57*	7	-4
Cc1nc(NC(=O)c2ccccc2)sc1-c1csc(Nc2cccc(F)c2)n1	-51	71*	-20	.	56*	-4
CCN1CCCc2cc(CN(CCN3CCOCC3)C(=S)Nc3ccccc3OC)ccc21	-61	-9	6	1	60*	-2
CCCCCn1nc(C)c(/C=N\NC(=O)c2cc(C)oc2C)c1C	-18	-14	1	.	14	0
Cc1ccc(-c2nc3sc(C#N)c(N)n3c(=O)c2C#N)cc1	18	-1	17	-27	28	-2
CC(=O)Nc1ccc2oc(C)nc2c1	-12	-6	2	13	4	0
N#CC1=C(S)N(c2ccccc2)C(c2ccc(-c3cccc(Cl)c3)o2)NC1=O (configuration not stated)	-30	48	2	26	69*	-3
S=C1NC[C@H](CC2CCCCC2)N1CCCCC1CCCCC1	-37	-1	31*	11	17	.
CCN(CC)CCNC(=O)/C(=C/c1cn(CC)c2ccccc12)NC(=O)c1cc(OC)c(OC)c(OC)c1	-52	-8	1	10	16	2
COc1ccc(CCNC(=O)C(=O)N2CCCC2)cc1OC	-22	-3	3	.	7	0
COc1ccc2c(-c3cc4ccc(OCc5ccc(F)cc5)cc4oc3=O)cc(=O)oc2c1	56*	92*[fluorescence artefact?]	15	.	-2	0
CC1=NN(C(N)=S)C(=O)C1N=Nc1ccccc1C(=O)O (configuration not stated)	.	.	.	14	.	.
COC(=O)[C@@]12CCCCN1[C@H](c1ccc(SC3CCCCC3)cc1)[C@@H]1C(=O)N(C)C(=O)[C@@H]12	.	.	.	1	.	.
COc1ccc(N=C(N)SCc2ccccn2)cc1	67*	47	4	.	42	-2
N=C1/C(=C/c2cccn2Cc2ccc(Cl)cc2)C(=O)N=C2SC=CN12	54*	25	7	-20	36	-1
COc1ccc(C2CC(=O)c3cnc(NC(=O)c4cc(OC)cc(OC)c4)nc3C2)cc1 (configuration not stated)	-11	-2	1	-3	-33	-9
COc1cc(/C=C/C(=O)O)cc(S(=O)(=O)NCCCC(=O)O)c1OC	-13	-15	-1	25	-2	0
CCOC(=O)c1sc(C)c2c1NC(c1ccc(Cl)cc1)NC2=O (configuration not stated)	-41	7	-9	-16	-39	0
Cc1cc(Cl)ccc1OCC(=O)NN1C(=O)C2C3C=CC(C3)C2C1=O (configuration not stated)	-11	-5	-3	-4	-2	-1
O=C(COc1cccc(C(F)(F)F)c1)NCCCN1CCCC1=O	-8	-4	-3	2	32	0
C=CCn1c(=NC(=O)c2ccco2)sc2cc(C(=O)OC)ccc21	29	57	5	-11	-38	-5
SMILES	Mcl1-Bid inh	14-3-3 Bad inh	eIF4E-4G inh	Pf gamet viab	Mcl1 Noxa PPI	Bim-Mcl-1
COCCn1c(C)cc(C(=O)CSc2nc3ccccc3c(=O)[nH]2)c1C	-46	-17	0	20	61*	-2
O=C1CSc2ccc(C(=O)Nc3cccc(S(=O)(=O)Nc4ccc(Br)cc4)c3)cc2N1	8	8	1	-4	19	-4
CCOc1ccc(N(Cc2nnc3n2CCCCC3)C(=O)Nc2cccc(C)c2)cc1	-8	-7	1	5	13	-5
CC(C)C(c1nnnn1CCc1ccccc1)N1CCOCC1 (configuration not stated)	-11	70*	-24	21	26	-1
CC(=O)Nc1ccc(N=NC2C(=O)N(C(N)=S)N=C2C)cc1 (configuration not stated)	.	.	.	12	.	.
C=CCSc1nc2c(c(=O)[nH]c(=O)n2C)n1C/C=C(/C)Cl	-1	-6	10	-5	58*	-4
O=C(NCC1CC1)c1ccc(Nc2nc3ccc(Br)cc3[nH]2)cc1	13	35	2	.	52*	0
CCC(=O)NC(c1ccc(N(C)C)cc1)c1c(O)ccc2ccccc12 (configuration not stated)	-18	-2	2	-18	51*	1
O=C(NCc1cccnc1)c1ccc(-c2ccc(Cl)cc2)o1	-33	2	4	-16	9	-3
CN(C)c1ccc(C(CNC(=O)c2ccccc2)c2c[nH]c3ccccc23)cc1 (configuration not stated)	-1	3	-7	5	68*	-2
COCCNC(=O)C1(C(F)(F)F)CC(CCCO)CCCO1 (configuration not stated)	.	.	.	16	.	.
O=C(NC(Cc1ccccc1)C(=O)O)c1ccc(S(=O)(=O)N2CCCCC2)cc1 (configuration not stated)	99*	-4	4	.	18	2
O=C1C(Cl)=C(N2CCC(C(=O)O)CC2)C(=O)c2ccccc21	-14	2	9	.	52*	.
[O-][n+]1onc2c1CCC(=N/O)/C2=N\Nc1ccccc1	-28	37	17	.	78*	.
CCOC(=O)CSc1nnc(-c2cc(OC)c(OC)c(OC)c2)o1	-34	1	1	7	4	0
O=C(c1ccccc1)c1ccc(OCCOCCN2CCN(Cc3ccccc3)CC2)cc1	29	58	4	31	11	-1
CCOc1cc(/C=C2/NC(=O)N(Cc3ccccc3F)C2=O)ccc1O	-33	-22	-4	-20	20	-1
Cc1ccc(NS(=O)(=O)c2cccc(C(=O)OCC(=O)NCc3ccco3)c2)cc1	-29	-14	-1	.	33	4
O=C(CNc1ccccc1)N/N=C/c1c[nH]c2ccccc12	-30	5	3	-4	9	-7
O=C(c1cnccn1)N(Cc1cccs1)C1(C(=O)NC2CCCCC2)CCCCC1	1	3	1	14	6	54*
CCOc1cc(NC(=S)NCC2CCCO2)c(OCC)cc1NC(=O)c1ccccc1F (configuration not stated)	-81	-13	1	.	16	0
CCCC(=O)c1ccc(N2CCN(C(=O)OCC)CC2)c(F)c1	-5	77*	9	-4	-4	-1
